Source: PubChem BioAssay
Only a selection was taken, and hits are over-represented in it overall.
PI4K2A block = PI4K2A (human) kinase inhibition; purified PI4K2A, ADP-Glo luminescence, 1 h; active compounds read low; activity change, negative = inhibition, % at 76.9 µM; hit rate 0.13% among 420,000; in the data active means activity change below about -50%; inconclusive means mostly about -30% to -49%;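 further: -100% = wells without enzyme as full effect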
Target sequence (Q9BTU6 whole entry, looked up): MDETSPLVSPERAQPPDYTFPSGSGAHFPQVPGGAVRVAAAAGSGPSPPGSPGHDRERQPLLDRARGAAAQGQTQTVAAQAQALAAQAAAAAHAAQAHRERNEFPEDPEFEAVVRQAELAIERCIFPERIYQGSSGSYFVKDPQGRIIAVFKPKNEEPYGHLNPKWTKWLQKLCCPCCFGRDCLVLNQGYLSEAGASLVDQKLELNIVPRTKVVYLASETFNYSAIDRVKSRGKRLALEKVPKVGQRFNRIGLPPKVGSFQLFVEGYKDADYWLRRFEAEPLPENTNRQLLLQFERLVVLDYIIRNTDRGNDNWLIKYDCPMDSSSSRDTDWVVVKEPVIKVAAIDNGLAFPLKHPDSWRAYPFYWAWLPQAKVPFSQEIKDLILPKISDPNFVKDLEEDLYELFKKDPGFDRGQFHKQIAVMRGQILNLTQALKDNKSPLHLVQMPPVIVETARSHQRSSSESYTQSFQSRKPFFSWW
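In this quantitative HTS, ADP production by PI4K2A was quantified luminescently after 1 h at ambient temperature; 100 microM adenosine served as plate-quality control.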
HttQ103 aggreg = mutant huntingtin aggregation inhibition; PC12 HttQ103-GFP aggregates, Acumen cytometry, 40 h; Potency, µM (titrated, usually from 46.1 µM), inactives show at the top dose activity change, negative = inhibition, usual class: inhibitors; hit rate 1.1% among 220,000; AID 1688; further: potency means the concentration at half of the fitted maximal effect; on the % scale 0 is the no-effect control and ±100 the full control effect; nearly all actives have a fitted effect of over 60% in size
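Aggregates are detected as GFP objects 1–25 µm with signal 6 STDEV over background in lysates of induced PC12 cells. These carry Huntingtin exon 1 with 103 glutamines fused to GFP under an ecdysone promoter; compounds titrated.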
HTT ATP protect = cytoprotection in Huntington HTT-Q103 PC12 cell model. PC12 HTT-Q103 induced, cytoprotection, ATP luminescence, 40 h. Potency, µM (top dose mostly 56.4 µM), for inactives: cytoprotection (ATP increase), actives largely listed as activators. hit rate 0.14% among 230,000. AID 1471; further: potency means the concentration at half of the fitted maximal effect; % of control where 0% means no effect; nearly all actives have a fitted effect of over 45% in size
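PC12 cells with ecdysone-inducible HTT exon 1 Q103-GFP, induced with 100 nM tebufenozide and co-treated with library compounds in a dose series (1536-well, 1500 cells/well). Cytoprotection read as ATP content by ATPlite luminescence.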
GALK inhibitor = blocks human galactokinase activity; P51570; Purified GALK, Kinase-Glo residual ATP luminescence; Potency, µM (highest dose often 57.5 µM), without a hit: at the highest dose activity change, negative = inhibition, most hits filed as inhibitors; hit rate 0.007% among 270,000; AID 1868; further: potency means the concentration at half of the fitted maximal effect; on the % scale 0 is the no-effect control and ±100 the full control effect
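The enzyme phosphorylates galactose (100 uM) using ATP (35 uM); inhibition is detected as higher residual ATP, quantified by bioluminescence after 1 h reaction at room temperature, pH 8.0.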
Starred values were filed as active, the others as inactive; i = inactive; ? = inconclusive; · = no result given; [ ] = another dose, or the depositor's remark. Unless noted, the call rests on the fitted dose curve; in most records, active means well fitted curve in the direction sought with a large enough effect; inconclusive means small, poorly fitted or top-dose-only effect, or another doubt; inactive means no such curve, though single readings can be large; an effect the other way counts as inactive or inconclusive.

SMILES	PI4K2A block	HttQ103 aggreg	HTT ATP protect	GALK inhibitor
C[n+]1cccc2c(Br)ccc([O-])c21	-61*	-19%[9.22 µM]	-18%[10 µM]	?
Cc1ccc(Oc2nc3c(c(=O)n(C)c(=O)n3C)n2C)cc1C	-3	?	-37%	-1%
O=C1/C(=C/c2ccco2)SC(=S)N1C1CCS(=O)(=O)C1 (stereo unspecified)	-11	4.5µM*	-98%[10 µM]	5%
COc1ccccc1NC(=O)/C(C#N)=C/c1cc([N+](=O)[O-])ccc1N1CCCC1	3	16%	4µM*	0%
Cn1c(Cc2cccs2)nnc1SCC(=O)Nc1ccc2cn[nH]c2c1	-1	·	·	·
Nc1nc(Sc2ccc([N+](=O)[O-])c3nonc23)c2[nH]cnc2n1	-52*	·	-10%[10 µM]	·
CNC(=S)Nc1cccc2[nH]ncc12	2	11%	11%[10 µM]	-1%
COc1cccc2c1C(CO)N1C(C#N)C3CC(C(=O)O)C(C1C2)N3C (stereo unspecified)	3	1.1µM*	-55%[10 µM]	-2%
CC(c1ccccc1)n1cc(C(=O)N2CCCN(Cc3ccccc3)CC2)nn1 (stereo unspecified)	-3	·	·	·
Cc1onc(-c2ccccc2Cl)c1C(=O)Nc1nnc(-c2ccc(Br)cc2)s1	-12	?	-5%[10 µM]	-3%
COC(=O)COc1ccc(S(=O)(=O)NCCC2=CCCCC2)cc1Cl	1	-10%	-7%	-1%
Cc1ccc(-c2cc(-c3nnc4sc(COc5ccccc5)nn34)[nH]n2)cc1	-2	·	·	·
CSCCCNc1nc(C)nc2c1nnn2Cc1ccccc1	2	·	·	·
C=CCn1c(SCC#N)nc2c(c1=O)C(C)(C)Cc1ccccc1-2	9	10µM*	-12%[10 µM]	0%
CC(C)[C@H](NC(=O)CNC(=O)OC(C)(C)C)C(=O)N[C@H](C=O)C(C)C	·	·	27%	·
COc1cccc2nc3cc(C)c(C)cc3nc12	-75*	14%[9.22 µM]	-56%[10 µM]	-2%
Cc1ccc(-n2c(Cl)c(Cl)nc(Cl)c2=O)cc1	-4	4.5µM*	·	-1%
COc1cc2c(cc1OC)-c1cc3cc(OC)c(OC)cc3c(=O)n1CC2	·	·	-213%	·
N#CC(C#N)=C1C=CC=CN1/C(=C\c1ccco1)C(=O)c1ccc(-c2ccccc2)cc1	26	7.1µM*	4%[10 µM]	-5%
COc1cccc(-c2nnc3n2N=C(C(C)(C)C)CS3)c1	5	2µM*	34%	-3%
COc1cc2c(cc1OC)C(c1ccc(-c3ccc(Cl)cc3Cl)o1)=NCC2	-4	14µM*	-104%	-2%
O=C(c1ccc(F)cc1)C(CN1CCOCC1)c1ccccc1 (stereo unspecified)	32	26%[9.22 µM]	32µM*	7%
CC(=O)c1cccc(N=c2scc(-c3ccc(S(=O)(=O)N4CCOCC4)cc3)n2CCO)c1	-5	?	·	·
CCOC(=O)[C@@]12CCCC3=C1N(CCC3)C(=O)[C@H]2CC(=O)NCCCOC	-7	·	·	·
CCOc1ccc(-n2c(SCC(=O)Nc3ccccc3-c3ccccc3)nnc2-c2cccs2)cc1	0	·	·	·
SMILES	PI4K2A block	HttQ103 aggreg	HTT ATP protect	GALK inhibitor
Cc1ccc(-n2c(C)cc(C(=O)COC(=O)c3c(C)noc3C)c2C)cc1	2	10µM*	-49%	0%
N[C@H](C(=O)O)c1ccc(O)cc1	i	·	·	·
CCN(CCNC(=O)[C@H]1C=C(OC)C(=O)C[C@H](c2ccccc2)[C@H]1C)C(C)=O	1	·	·	·
O=C(Nc1ccc(N2CCCCC2)cc1)c1ccccn1	-65*	?	·	24%
Cn1nc(CC(=O)Nc2ccc3c(c2)OCCO3)c2ccccc2c1=O	-3	?	0%[10 µM]	-6%
Clc1ccc(OCCSCc2nc3ccccc3[nH]2)cc1	-4	7.1µM*	14%[10 µM]	0%
CC1(C)CC(=O)C=C(NCCN2CCN(C(=O)Nc3ccccc3)CC2)C1	4	5.6µM*	7%[10 µM]	-1%
